What was measured:
Experiment in all cases: log2 ratio of Biotin-Ahx-Ub-VS probe labelling (fragment/DMSO); higher = less target engagement (more negative = stronger competition), active = hit call of the paper (q ≤ 0.05, log2 ratio ≤ -1)
Settings in all cases: compound concentration: 200 uM; treatment time: 3 h
ALG13 = molecular target: T1, ALG13 (UniProt Q9NP73)
T1 sequence (whole entry): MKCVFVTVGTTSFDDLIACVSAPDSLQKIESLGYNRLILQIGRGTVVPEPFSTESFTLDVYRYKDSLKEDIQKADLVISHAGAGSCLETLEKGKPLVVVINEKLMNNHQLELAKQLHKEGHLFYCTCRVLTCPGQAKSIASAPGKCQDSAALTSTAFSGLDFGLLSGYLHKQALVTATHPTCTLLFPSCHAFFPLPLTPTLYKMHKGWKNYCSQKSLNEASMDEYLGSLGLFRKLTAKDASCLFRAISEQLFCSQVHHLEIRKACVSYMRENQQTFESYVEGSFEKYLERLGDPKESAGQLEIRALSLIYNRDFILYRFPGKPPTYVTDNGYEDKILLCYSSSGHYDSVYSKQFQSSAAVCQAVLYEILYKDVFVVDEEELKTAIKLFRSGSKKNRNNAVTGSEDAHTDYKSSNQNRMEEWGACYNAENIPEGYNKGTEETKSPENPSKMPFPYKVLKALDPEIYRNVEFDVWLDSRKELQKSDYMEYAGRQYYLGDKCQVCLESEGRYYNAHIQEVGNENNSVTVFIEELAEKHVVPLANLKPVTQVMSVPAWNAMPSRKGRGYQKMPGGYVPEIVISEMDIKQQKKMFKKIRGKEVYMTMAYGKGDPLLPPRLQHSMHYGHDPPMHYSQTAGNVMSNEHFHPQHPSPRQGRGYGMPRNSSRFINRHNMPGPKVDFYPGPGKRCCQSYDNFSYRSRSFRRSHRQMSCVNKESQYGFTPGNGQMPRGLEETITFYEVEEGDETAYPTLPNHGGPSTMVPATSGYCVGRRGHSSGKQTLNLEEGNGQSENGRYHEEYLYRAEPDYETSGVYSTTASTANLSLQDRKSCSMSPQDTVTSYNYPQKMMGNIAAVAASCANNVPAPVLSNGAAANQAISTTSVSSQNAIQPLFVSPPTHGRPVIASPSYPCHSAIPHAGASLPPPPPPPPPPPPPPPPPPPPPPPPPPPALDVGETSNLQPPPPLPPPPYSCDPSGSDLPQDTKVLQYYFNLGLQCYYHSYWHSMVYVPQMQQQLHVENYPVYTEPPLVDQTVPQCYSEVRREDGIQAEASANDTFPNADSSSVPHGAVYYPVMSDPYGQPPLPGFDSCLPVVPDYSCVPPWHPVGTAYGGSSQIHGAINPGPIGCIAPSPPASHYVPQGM
Summary of the method: (§1)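 Global-median-normalised Spectronaut label-free quantities were compared by unpaired t-test, and values are average log2 ratios of fragment over vehicle. Only proteins with ≥2 unique peptides were used. HEK293T lysate (495 µg per sample) was treated in triplicate with fragment at 200 µM or vehicle for 3 h and then with Biotin-Ahx-Ub-VS at 0.5 µM final for 1 h. Labelled DUBs were then NeutrAvidin-enriched, digested with LysC and trypsin, and run by diaPASEF LC-MS/MS.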

ATXN3 = ATXN3 (UniProt P54252)
Sequence of ATXN3 (P54252 whole entry): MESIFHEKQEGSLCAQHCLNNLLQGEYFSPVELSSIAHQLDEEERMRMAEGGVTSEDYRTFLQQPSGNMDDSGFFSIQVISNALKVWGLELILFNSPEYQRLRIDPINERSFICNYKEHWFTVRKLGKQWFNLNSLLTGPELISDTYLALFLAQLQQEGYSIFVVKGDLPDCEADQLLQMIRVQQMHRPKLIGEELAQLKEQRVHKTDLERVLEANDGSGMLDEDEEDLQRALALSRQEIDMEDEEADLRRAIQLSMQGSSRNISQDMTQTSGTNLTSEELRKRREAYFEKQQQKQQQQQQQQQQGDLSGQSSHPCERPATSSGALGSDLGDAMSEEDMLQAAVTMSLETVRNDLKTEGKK
Summary of the method: as §1

BAP1 = molecular target: T2, BAP1 (UniProt Q92560)
T2 sequence (whole entry): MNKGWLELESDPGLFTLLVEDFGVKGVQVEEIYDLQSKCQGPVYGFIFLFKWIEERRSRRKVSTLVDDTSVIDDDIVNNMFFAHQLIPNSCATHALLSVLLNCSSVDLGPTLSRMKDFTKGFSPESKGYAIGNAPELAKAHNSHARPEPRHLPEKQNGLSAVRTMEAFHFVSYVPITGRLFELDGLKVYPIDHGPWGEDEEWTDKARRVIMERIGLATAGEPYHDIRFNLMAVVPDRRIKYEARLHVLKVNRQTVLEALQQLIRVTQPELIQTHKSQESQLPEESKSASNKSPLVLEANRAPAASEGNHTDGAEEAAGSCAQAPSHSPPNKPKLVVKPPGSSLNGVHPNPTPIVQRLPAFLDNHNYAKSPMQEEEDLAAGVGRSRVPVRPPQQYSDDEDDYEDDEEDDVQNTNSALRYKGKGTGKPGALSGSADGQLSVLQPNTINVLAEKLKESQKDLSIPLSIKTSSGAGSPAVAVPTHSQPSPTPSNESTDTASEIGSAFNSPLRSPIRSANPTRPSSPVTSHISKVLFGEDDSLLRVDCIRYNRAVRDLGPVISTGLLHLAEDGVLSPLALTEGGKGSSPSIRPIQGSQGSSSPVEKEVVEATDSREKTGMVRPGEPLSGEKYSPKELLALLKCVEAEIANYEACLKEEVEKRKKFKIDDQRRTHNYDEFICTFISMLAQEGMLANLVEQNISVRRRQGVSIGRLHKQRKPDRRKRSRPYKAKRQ
Summary of the method: as §1

EIF3F = EIF3F (UniProt O00303)
Sequence of EIF3F (O00303 whole entry): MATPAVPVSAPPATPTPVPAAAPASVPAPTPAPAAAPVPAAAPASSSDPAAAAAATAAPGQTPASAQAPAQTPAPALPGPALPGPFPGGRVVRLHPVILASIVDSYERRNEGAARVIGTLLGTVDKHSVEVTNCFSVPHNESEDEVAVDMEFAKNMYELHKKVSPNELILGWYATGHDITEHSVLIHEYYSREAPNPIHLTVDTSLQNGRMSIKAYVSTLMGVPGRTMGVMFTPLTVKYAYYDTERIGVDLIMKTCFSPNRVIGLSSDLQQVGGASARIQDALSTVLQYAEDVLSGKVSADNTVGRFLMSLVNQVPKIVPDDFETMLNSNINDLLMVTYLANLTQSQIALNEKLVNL
Summary of the method: as §1

EIF3H = EIF3H (UniProt O15372)
Sequence of EIF3H (O15372 whole entry): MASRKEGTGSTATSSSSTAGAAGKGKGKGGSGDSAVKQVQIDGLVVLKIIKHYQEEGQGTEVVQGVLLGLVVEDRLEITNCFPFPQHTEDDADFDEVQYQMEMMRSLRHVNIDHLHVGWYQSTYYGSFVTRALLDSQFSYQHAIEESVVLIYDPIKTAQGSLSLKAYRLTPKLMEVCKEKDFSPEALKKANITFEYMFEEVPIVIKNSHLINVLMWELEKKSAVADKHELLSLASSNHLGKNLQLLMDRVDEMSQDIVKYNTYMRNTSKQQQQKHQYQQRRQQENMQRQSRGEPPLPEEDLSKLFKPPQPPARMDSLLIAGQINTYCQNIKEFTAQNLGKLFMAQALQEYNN
Summary of the method: as §1

FAM105A = molecular target: T3, FAM105A (UniProt Q9NUU6)
T3 sequence (whole entry): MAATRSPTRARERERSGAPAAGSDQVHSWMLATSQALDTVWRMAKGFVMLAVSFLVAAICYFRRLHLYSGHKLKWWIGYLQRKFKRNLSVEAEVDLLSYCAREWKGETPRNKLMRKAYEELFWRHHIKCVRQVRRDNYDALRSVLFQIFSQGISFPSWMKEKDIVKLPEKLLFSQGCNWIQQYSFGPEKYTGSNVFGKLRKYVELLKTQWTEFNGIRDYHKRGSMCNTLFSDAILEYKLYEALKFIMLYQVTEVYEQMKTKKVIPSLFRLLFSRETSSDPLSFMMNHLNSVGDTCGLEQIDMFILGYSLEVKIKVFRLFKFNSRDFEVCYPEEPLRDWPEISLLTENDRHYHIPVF
Summary of the method: as §1

OTUB1 = OTUB1 (UniProt Q96FW1)
Sequence of OTUB1 (Q96FW1 whole entry): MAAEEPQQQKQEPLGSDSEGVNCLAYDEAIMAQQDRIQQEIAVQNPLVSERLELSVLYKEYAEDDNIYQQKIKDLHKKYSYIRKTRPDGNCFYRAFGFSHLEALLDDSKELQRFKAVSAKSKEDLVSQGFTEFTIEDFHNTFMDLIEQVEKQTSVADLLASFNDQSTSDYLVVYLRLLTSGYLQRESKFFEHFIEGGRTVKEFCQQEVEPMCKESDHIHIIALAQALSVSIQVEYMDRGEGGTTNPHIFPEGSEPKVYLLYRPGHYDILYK
Summary of the method: as §1

OTUD4 = molecular target: T4, OTUD4 (UniProt Q01804)
T4 sequence (whole entry): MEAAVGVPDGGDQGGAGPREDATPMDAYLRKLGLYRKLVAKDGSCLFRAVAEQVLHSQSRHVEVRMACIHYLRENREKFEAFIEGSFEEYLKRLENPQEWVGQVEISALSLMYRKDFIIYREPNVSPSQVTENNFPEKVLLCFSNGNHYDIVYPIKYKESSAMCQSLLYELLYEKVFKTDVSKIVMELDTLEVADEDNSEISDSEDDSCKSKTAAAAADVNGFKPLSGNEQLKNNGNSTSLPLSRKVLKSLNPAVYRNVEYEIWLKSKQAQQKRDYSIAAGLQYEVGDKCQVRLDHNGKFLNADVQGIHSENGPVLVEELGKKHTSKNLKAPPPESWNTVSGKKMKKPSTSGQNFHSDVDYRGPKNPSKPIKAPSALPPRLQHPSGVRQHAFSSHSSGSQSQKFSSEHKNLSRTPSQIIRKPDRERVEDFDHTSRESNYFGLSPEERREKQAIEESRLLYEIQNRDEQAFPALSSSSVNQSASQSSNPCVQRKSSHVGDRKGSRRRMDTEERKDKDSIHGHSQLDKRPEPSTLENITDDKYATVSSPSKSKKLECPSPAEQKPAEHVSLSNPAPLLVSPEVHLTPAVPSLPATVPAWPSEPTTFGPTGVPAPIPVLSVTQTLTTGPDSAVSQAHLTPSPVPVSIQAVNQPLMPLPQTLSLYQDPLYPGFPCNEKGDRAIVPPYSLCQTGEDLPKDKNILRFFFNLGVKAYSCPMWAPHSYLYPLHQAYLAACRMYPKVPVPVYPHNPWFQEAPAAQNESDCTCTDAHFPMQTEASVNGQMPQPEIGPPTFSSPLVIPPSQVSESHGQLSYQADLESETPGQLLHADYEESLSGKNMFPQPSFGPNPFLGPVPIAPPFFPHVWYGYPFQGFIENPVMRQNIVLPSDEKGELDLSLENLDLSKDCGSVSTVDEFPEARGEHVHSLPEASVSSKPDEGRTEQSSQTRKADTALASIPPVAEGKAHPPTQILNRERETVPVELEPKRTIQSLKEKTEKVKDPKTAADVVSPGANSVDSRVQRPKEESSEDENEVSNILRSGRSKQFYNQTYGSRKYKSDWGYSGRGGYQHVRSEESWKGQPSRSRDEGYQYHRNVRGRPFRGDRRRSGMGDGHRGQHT
Summary of the method: as §1

OTUD5 = molecular target: T5, OTUD5 (UniProt Q96G74)
T5 sequence (whole entry): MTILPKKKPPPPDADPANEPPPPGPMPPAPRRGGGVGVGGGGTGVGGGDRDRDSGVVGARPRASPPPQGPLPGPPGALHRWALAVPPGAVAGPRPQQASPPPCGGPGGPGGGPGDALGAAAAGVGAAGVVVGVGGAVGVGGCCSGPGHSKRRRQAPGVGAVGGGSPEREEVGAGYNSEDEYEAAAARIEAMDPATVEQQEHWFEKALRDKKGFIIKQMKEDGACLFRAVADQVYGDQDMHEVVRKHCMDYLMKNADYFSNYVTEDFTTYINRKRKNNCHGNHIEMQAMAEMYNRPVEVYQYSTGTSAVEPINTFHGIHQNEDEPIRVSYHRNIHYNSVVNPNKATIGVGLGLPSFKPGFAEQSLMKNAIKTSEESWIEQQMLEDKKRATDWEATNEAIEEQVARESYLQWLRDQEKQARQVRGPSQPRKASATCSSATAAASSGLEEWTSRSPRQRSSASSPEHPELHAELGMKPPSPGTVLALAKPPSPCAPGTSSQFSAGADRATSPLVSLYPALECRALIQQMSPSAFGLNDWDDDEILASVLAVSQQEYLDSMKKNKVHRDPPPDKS
Summary of the method: as §1

Measured: log2 ratio of Biotin-Ahx-Ub-VS probe labelling

Cl.O=C(CCl)N[C@H]1C[C@@H](n2cccn2)C1
inactive: ALG13 -0.266 | ATXN3 -0.161 | EIF3F -0.862 | EIF3H 0.149 | FAM105A -0.138 | OTUB1 -0.581 | OTUD4 -0.0468 | OTUD5 -0.587
active: BAP1 -1.24

Cl.O=C(CCl)N1CCn2ncc(O)c2C1
inactive: ALG13 0.326 | EIF3F -0.296 | EIF3H 0.21 | FAM105A -0.377 | OTUB1 -0.64 | OTUD4 -0.808 | OTUD5 -0.908
active: ATXN3 -1.69 | BAP1 -2.39

CC(NC(=O)CCl)c1cccc2ccccc12 (stereo not given)
active: BAP1 -4.13 | OTUD4 -1.01
inactive: ALG13 0.0911 | ATXN3 -0.129 | EIF3F -0.0141 | EIF3H -0.0531 | FAM105A -0.022 | OTUB1 -0.352 | OTUD5 -0.234

O=C(CCl)Nc1ccc(N2CCCC2=O)cc1
active: BAP1 -3.73
inactive: ALG13 0.0794 | ATXN3 0.0787 | EIF3F -0.125 | EIF3H 0.315 | FAM105A 0.0919 | OTUB1 -0.351 | OTUD4 0.0281 | OTUD5 -0.504

Cc1conc1C1CN(C(=O)CCl)C1
inactive: ALG13 0.0664 | ATXN3 -0.85 | EIF3F -0.671 | EIF3H 0.138 | FAM105A 0.111 | OTUB1 -0.109 | OTUD4 -0.837 | OTUD5 -0.861
active: BAP1 -1.76

Cc1ccc(N(C(=O)CCl)C2C=CS(=O)(=O)C2)cc1 (stereo not given)
inactive: ALG13 -0.425 | ATXN3 0.116 | BAP1 -0.0645 | EIF3F -0.128 | EIF3H -0.276 | FAM105A 0.167 | OTUB1 -0.0537 | OTUD4 0.0564 | OTUD5 -0.00864

O=C(CCl)N1CC=C(c2c[nH]c3ccccc23)CC1
inactive: ALG13 -0.249 | EIF3F -0.308 | EIF3H 0.184 | FAM105A -0.087 | OTUB1 -0.218 | OTUD4 -0.412
active: ATXN3 -1.2 | BAP1 -1.95 | OTUD5 -1.27

O=C(O)C1Cc2ccccc2CN1C(=O)CCl (stereo not given)
inactive: ALG13 0.144 | ATXN3 -0.269 | BAP1 -0.657 | EIF3F -0.182 | EIF3H -0.0826 | FAM105A 0.395 | OTUB1 -0.323 | OTUD4 -0.404 | OTUD5 -0.562

COc1ccccc1C(C)NC(=O)CCl (stereo not given)
active: BAP1 -2.35
inactive: ALG13 -0.0378 | ATXN3 -0.0967 | EIF3F -0.185 | EIF3H -0.0831 | FAM105A -0.0799 | OTUB1 -0.298 | OTUD4 -0.393 | OTUD5 -0.514

COc1cccc(CN(C)C(=O)CCl)c1
active: BAP1 -2.68
inactive: ALG13 -0.0162 | ATXN3 -0.781 | EIF3F 0.0528 | EIF3H -0.0896 | FAM105A -0.419 | OTUB1 0.00861 | OTUD4 -0.462 | OTUD5 -0.999

Cc1c(C#N)c(NC(=O)CCl)n(Cc2ccco2)c1C
inactive: ALG13 0.126 | ATXN3 -0.609 | EIF3F -0.174 | EIF3H -0.447 | FAM105A -0.107 | OTUB1 0.0458 | OTUD4 -0.292 | OTUD5 -0.61
active: BAP1 -3.61

O=C(CCl)N1CCC(=C(F)CO)C1
inactive: ALG13 -0.0371 | ATXN3 -0.106 | BAP1 -0.015 | EIF3F -0.0747 | EIF3H -0.169 | FAM105A -0.0583 | OTUB1 -0.0358 | OTUD4 0.198 | OTUD5 -0.126

Cc1cccc(NC(=O)CCl)c1C
active: BAP1 -3.21
inactive: ALG13 0.138 | ATXN3 -0.243 | EIF3F -0.272 | EIF3H 0.00998 | FAM105A 0.19 | OTUB1 0.0184 | OTUD4 -0.0599 | OTUD5 -0.394

CC1Cc2ccccc2N1C(=O)CCl (stereo not given)
inactive: ALG13 -0.0487 | ATXN3 -0.989 | BAP1 -0.55 | EIF3F -0.355 | EIF3H 0.0594 | FAM105A -0.0636 | OTUB1 -0.626 | OTUD4 -0.544 | OTUD5 -0.957

O=C(CCl)N(Cc1ccsc1)C1CC1
inactive: ALG13 0.115 | ATXN3 -0.173 | BAP1 -0.841 | EIF3F -0.0964 | EIF3H 0.0796 | FAM105A -0.378 | OTUB1 -0.191 | OTUD4 -0.285 | OTUD5 -0.657

From the supplement of paper PMC11732987, “Enantioselective OTUD7B fragment discovery through chemoproteomics screening and high-throughput optimisation” (Communications Chemistry, 2025)
